# Rows were chosen to be rich in hits. Some 1.6% of all compounds tested hit in one or more screens of this group.
# KCNQ2 enhance – KCNQ2 (rat) channel potentiation. O88943. CHO-K1 KCNQ2, FluxOR thallium flux fluorescence; active compounds read high. 310,000 compounds, 0.54% hits. B-score at 10 µM;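 active = fluorescence ratio B-score at least 3 SD of library B-scores, with initial fluorescence B-score within 3 of them, cut at about 5.3 in these data; same plate scores as AID 2156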;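 note: B-score of peak minus minimum over baseline fluorescence ratio after K+ and Tl+ stimulus; positive B-score means potentiation of KCNQ2 with more thallium influx and brighter signal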
# KCNQ2 block – blocks the rat KCNQ2 potassium channel; B-score at 10 µM; 310,000 compounds, 1.1% hits; AID 2156; CHO-K1 KCNQ2, FluxOR thallium flux, 20 min; active compounds read low;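 active = fluorescence ratio B-score at most minus 3 library SDs, with starting brightness B-score within 2 library SDs, cut at about -5.5 in these data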
# Kir21 conf inh – confirmation of mouse Kir2.1 potassium channel inhibitors. Tl flux remaining, % of negative control (active compounds read low), % at 10 µM. Kir2.1-expressing cells, FluxOR thallium flux fluorescence; active compounds read low. AID 2032. shares compounds with KCNQ2 enhance. 2,300 compounds, 41% hits;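 active = Primary-screen hit whose thallium flux fell at least 3 control SD below untreated wells in both duplicates, with normal baseline fluorescence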;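 note: 0% = blank wells without stimulus and 100% = stimulated no-compound controls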
# HEK293 Tl flux – alters thallium flux in parental HEK293 cells, Kir2.1 counter-screen; 2,300 compounds, 19% hits; FluxOR thallium flux fluorescence; 0% = unstimulated blank wells; shares compounds with KCNQ2 enhance; AID 2105; FluxOR signal as % of negative control (100 = no effect), % at 10 µM;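 active = dye signal at least 3 control SD above or below untreated wells in both duplicates, raw fluorescence within 3, either direction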;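 note: percent is based on the flux ratio of peak minus minimum fluorescence over baseline F0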
# CHO-K1 ctr – alters thallium flux in parental CHO-K1 cells, KCNQ2 counter-screen | shares compounds with KCNQ2 enhance | FluxOR thallium flux fluorescence; zero = vehicle mean+3SD, 100% = vehicle-minus-blank window | activity increase over 3SD of controls, % at 10 µM | 1,200 compounds, 43% hits | AID 2282;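 active = signal rise of at least 3 SD above the untreated control mean, in both duplicate wells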;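 note: counter screen of KCNQ2 potentiator hits so any rise reflects channel-independent effects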
# KCNQ1 pot spec – human KCNQ1 counter-target activity of KCNQ2 potentiators | shares compounds with KCNQ2 enhance | CHO KCNQ1 stable, FluxOR thallium flux fluorescence; beyond 3SD, as % of vehicle-control signal | activation over 3SD threshold, % at 10 µM | 1,200 compounds, 28% hits | AID 2283;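 active = fluorescence ratio rise of at least 3 SD of vehicle wells above their mean, in both replicate wells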;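 note: 0% = vehicle mean plus 3 SD and 100% = vehicle minus unstimulated blank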
# Target sequence (P51787 whole entry, looked up): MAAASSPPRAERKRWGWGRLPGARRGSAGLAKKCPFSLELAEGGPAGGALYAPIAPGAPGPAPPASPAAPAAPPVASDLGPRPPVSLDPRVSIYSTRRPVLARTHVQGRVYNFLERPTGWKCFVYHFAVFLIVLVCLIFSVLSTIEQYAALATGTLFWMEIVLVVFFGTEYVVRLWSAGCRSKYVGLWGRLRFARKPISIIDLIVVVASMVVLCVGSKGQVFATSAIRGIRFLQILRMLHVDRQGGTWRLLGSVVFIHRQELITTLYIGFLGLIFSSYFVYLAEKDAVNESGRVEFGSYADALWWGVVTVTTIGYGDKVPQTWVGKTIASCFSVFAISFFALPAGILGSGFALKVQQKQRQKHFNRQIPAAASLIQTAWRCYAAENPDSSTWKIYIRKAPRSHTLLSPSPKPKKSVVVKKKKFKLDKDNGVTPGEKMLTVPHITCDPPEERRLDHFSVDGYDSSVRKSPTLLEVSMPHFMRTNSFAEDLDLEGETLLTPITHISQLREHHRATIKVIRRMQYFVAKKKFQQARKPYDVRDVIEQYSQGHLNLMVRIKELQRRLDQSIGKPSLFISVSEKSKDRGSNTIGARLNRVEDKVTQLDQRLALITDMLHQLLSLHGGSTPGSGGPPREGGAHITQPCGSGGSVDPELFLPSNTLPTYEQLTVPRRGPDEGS
# KCNQ2 pot confirm – rat KCNQ2 channel potentiator confirmation. shares compounds with KCNQ2 enhance. 1,200 compounds, 68% hits. potentiation, less the hit threshold, % at 10 µM. CHO-KCNQ2 cells, FluxOR thallium flux fluorescence;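 active = fluorescence ratio rising 3 SD or more over the vehicle control mean in both replicates, plus primary screen hit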;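 note: peak minus minimum thallium fluorescence divided by baseline after K/Tl stimulus; 0% = vehicle mean plus 3 SD and 100% = vehicle minus unstimulated blank difference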
# Kir21 spec – tests whether KCNQ2 potentiators also affect mouse Kir2.1; shares compounds with KCNQ2 enhance; AID 2345; activity over 3SD threshold, % at 10 µM; HEK293 Kir2.1, FluxOR thallium flux fluorescence; 1,200 compounds, 2% hits;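 active = fluorescence ratio rise of at least 3 SD above the vehicle-control mean, seen in both replicates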;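 note: 0% = vehicle mean plus 3 SD and 100% = vehicle minus no-stimulus blank window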
# KCNQ2 W236L MoA – rat KCNQ2 W236L mutant potentiation by KCNQ2 potentiators; shares compounds with KCNQ2 enhance; AID 2558; 940 compounds, 10% hits; current increase over 3SD of negative controls (%), active compounds read high, % at 25 µM; CHO KCNQ2-W236L, automated patch clamp current;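 active = current increase at least 3 SD of the untreated controls above them in both duplicate recordings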
# * hit, by the source's call; i = inactive; . = no result shown.
SMILES,KCNQ2 enhance,KCNQ2 block,Kir21 conf inh,HEK293 Tl flux,others
CN(C)S(=O)(=O)c1cc(NC(=O)CSc2nn(-c3ccc(Cl)cc3)c(=S)s2)ccc1Cl,.,i,.,.,
CCc1cc(-c2n[nH]c(C)c2-c2nc3ccccc3s2)c(O)cc1OCC(=O)NN,.,i,.,.,
CCOC(=O)c1cnc2c(OC)cccc2c1N1CC(C)CC(C)C1 (stereo not given),1.2,i,.,.,
CCCCSc1nnc([C@@H]2CCCN2C(=O)OC(C)(C)C)o1,.,i,.,.,
O=S(=O)(c1ccc2oc(=S)[nH]c2c1)N1CCCCC1,.,i,.,.,
CN(CCOc1ccccc1)C(=O)C1CCC(=O)N(CCCN2CCCC2=O)C1 (stereo not given),.,i,.,.,
Cc1ccc(-n2nc3c(=O)n(C(C)C(=O)NCCCc4ccccc4)nc(C)c3c2C)cc1 (stereo not given),.,i,.,.,
C=CCN1C(=O)c2ccc(C(=O)N(C)CC(=O)Nc3ccc(Br)cc3C)cc2C1=O,0.32,i,.,.,
COc1cccc(C(C)NC(=S)NCc2ccc(F)cc2)c1 (stereo not given),3.2,i,48%*,i,
O=C(Cc1ccccc1)NCCSCc1ccc(Cl)cc1,1.4,i,.,.,
CCn1ccnc1CN(C)Cc1c(C(=O)N2C[C@@H](C)O[C@@H](C)C2)nc2ccc(Cl)cn12,0.28,i,.,.,
Cc1nc(N)nc(N)c1CCCc1ccc(Cl)c(Cl)c1,.,i,37%*,68%*,
C=CCn1c(=S)[nH]c2scc(-c3ccc(C)o3)c2c1=O,16*,i,i,384%*,CHO-K1 ctr=4.1*;KCNQ1 pot spec=-13;KCNQ2 pot confirm=46*;Kir21 spec=-21;KCNQ2 W236L MoA=i
CCCCNC(=O)C1Cc2cc(S(=O)(=O)N3CCCCC3)ccc2N1C(C)=O (stereo not given),.,i,.,.,
COC(=O)C1=C(C)N(Cc2ccccc2)C(=NCCc2ccccn2)N[C@H]1c1cccc(F)c1,0.46,i,40%*,i,
N/C(=N\OC(=O)c1cccc2ccccc12)c1cccc([N+](=O)[O-])c1,0.82,i,.,.,
CC(NS(=O)(=O)c1ccc2c(c1)OCCO2)c1ccccc1 (stereo not given),0.93,i,.,.,
CC(C)OCCCn1c(=O)c2ccccc2n2c(CCC(=O)O)nnc12,1.6,i,.,.,
COc1cc(C(=O)NNC(=O)Nc2ccc([N+](=O)[O-])cc2)cc(OC)c1OC,0.06,i,.,.,
Cc1ccc(S(=O)(=O)N2c3ccccc3OCC2C(C)(C)C)cc1 (stereo not given),.,i,.,.,
COc1ccc(-c2nnc(Nc3nc4c(OC)cccc4s3)o2)c(OC)c1,0.68,i,.,.,
CCCCCNC(=O)c1ccc2c(=O)n(CC3CCCO3)c(=O)[nH]c2c1 (stereo not given),6.1*,i,i,i,CHO-K1 ctr=-10;KCNQ1 pot spec=-28;KCNQ2 pot confirm=-12;Kir21 spec=-41
C/C=C(\C)C(=O)NCCN1C2=NC[C@H](Cc3ccccc3)N2C[C@H]1Cc1ccc(O)cc1,0.1,i,.,.,
O=C(CCNS(=O)(=O)c1ccccc1F)N1CCN(C(c2ccccc2)c2ccccc2)CC1,16*,i,i,i,CHO-K1 ctr=-12;KCNQ1 pot spec=-12;KCNQ2 pot confirm=44*;Kir21 spec=-32;KCNQ2 W236L MoA=i
O=C(Cc1ccc(Cl)c(Cl)c1)Nc1ccccc1N1CCCC1,7.2*,i,i,i,CHO-K1 ctr=103*;KCNQ1 pot spec=-13;KCNQ2 pot confirm=56*;Kir21 spec=-50;KCNQ2 W236L MoA=i
CC(C)(C)n1nc2c(c1NC(=O)Cc1ccc(F)cc1)CSC2,14*,i,i,i,CHO-K1 ctr=1.6*;KCNQ1 pot spec=-16;KCNQ2 pot confirm=84*;Kir21 spec=-45;KCNQ2 W236L MoA=i
Cc1cc(Nc2ccc(Cl)cc2)nc(NCc2ccccc2)n1,.,i,.,.,

# Screening results deposited in PubChem by Johns Hopkins Ion Channel Center.
